110 compounds from PubChem BioAssay AID2253 (Southern Research Specialized Biocontainment Screening …, 2010) can be followed below.

The structures appear in SMILES notation. In all, about 2,200 compounds went through this assay and about 1,300 (59%) were called active. How the calls were made is not given here. So high a share suggests a set chosen from earlier hits. Only a sample is shown. Results with a measured potency or affinity are listed apart.

The nature of this assay: human monocytic cell viability reduction – S. typhimurium screen hits, cytotoxicity control for Salmonella PhoP regulon inhibitors, dose response (AID 2253). The following applies: THP-1 viability, CellTiter-Glo luminescence, 72 h; series mostly up to 50 µM; viability: at the top concentration. For orientation: In ATP-based viability assays light output follows the ATP content of the culture.
By viability is commonly meant a read-out of living cells in per cent, often relative to untreated cells. Regarding `Cc1ccc(OCC(=O)N2CCN(S(=O)(=O)c3ccccc3)CC2)c([N+](=O)[O-])n1`, the “viability” value is 106% (inactive).

Turning to `CCOC(=O)C(/C=C(\C#N)C(=O)OCC)=C(/N)N1CCN(c2c(C)cccc2C)CC1`, the “viability” value is 82.1% (inactive). For `Cc1ccccc1NC(=S)N(CCCN1CCOCC1)Cc1ccccn1` the value was 113% (inactive); for `Brc1ccc2nc3c(n2c1)CCCC3`, 81.3% [at 25 µM] (inactive).

As to `CCCCn1c(NCCO)nc2ccccc21`, the “viability” value was 96.2% (inactive). For `Nc1ccc(C(=O)OCc2nc3ccccc3[nH]2)cc1` the value was 87.7% (inactive). With `COc1c(F)c(F)cc2c(=O)c(C(=O)O)cn(C3CC3)c12` the figure was 96.7% (inactive); with `O=C(Cn1nc(C(F)(F)F)c2c1CCCCC2)N1CCOCC1`, 98.2% (inactive); with `CCCNC(=O)COC(=O)CCC(=O)c1ccc(F)cc1`, 92.6% (inactive). With `O=C(c1cc2ncc(Br)cn2n1)N1CCOCC1` the figure was 99.4% (inactive). As to `C(=N\N1CCN(C2c3ccccc3-c3ccccc32)CC1)/c1cccs1`, the “viability” value was 94.6% (inactive). With `CCn1cc(C(=O)O)c(=O)c2cnc(N3CCN(C(=S)NC(=O)c4ccc(Cl)cc4)CC3)nc21` the figure was 81% (inactive). For `CCOc1ccc(-c2noc(CCCC(N)=O)n2)cc1OC` the value was 102% (inactive); for `COc1c(N2C[C@@H]3CCCN[C@@H]3C2)c(F)cc2c(=O)c(C(=O)O)cn(C3CC3)c12`, 96.6% (inactive); for `N/C(=N\OC(=O)Cc1ccc(Cl)cc1)c1cccnc1`, 112% (inactive).

With `COc1cccc(N=Cc2c[nH][nH]c2=O)c1`, the “viability” value was 82.5% (inactive). For `Cc1cc2ncn(C3CC(=O)N(Cc4ccc(N5CCCC5=O)cc4)C3=O)c2cc1C` (stereo not given), the “viability” value was 102% (inactive). With `CC(NC(=O)C1(C)CC1(Br)Br)C(C)(C)C` (stereo not given) the figure was 97.6% (inactive).

As for `CN1/C(=C/C2CC(=O)N(c3cccc4ccccc34)C2=O)C(C)(C)c2ccccc21` (stereo not given), the “viability” value was 86.7% (inactive). For `O=C(OCCN1C(=O)c2ccccc2C1=O)c1ccc(S(=O)(=O)N2CCCCCC2)cc1` the value was 106% (inactive). With `Cc1ccc(NC(=O)CCN2CCc3ccccc3C2)cc1` the figure was 83.3% (inactive). With `CCCCCC(=O)Nc1ccc2ccccc2c1` the figure was 94% (inactive). Turning to `C/C(=N\NC(=O)c1c(Cl)c(C)nn1C)c1cccc(NC(=O)COc2ccc(Cl)cc2)c1`, the “viability” value is 90.3% (inactive). For `O=S(=O)(NCc1ccccc1)c1cccc(S(=O)(=O)N2CCOCC2)c1`, the “viability” value is 84.2% (inactive).

Consider `O=C(Nc1ccc2oc(-c3ccc(Cl)c(Cl)c3)nc2c1)c1ncn[nH]1`, for which the “viability” value is 90.1% (inactive). With `Nc1cc(N)cc(-c2nc3ccccc3[nH]2)c1` the figure was 90.1% (inactive); with `Nc1nc(N)nc(-c2ccccc2)n1`, 99.9% (inactive); with `O=C(O)CCc1nn2c3ccccc3n(CCN3CCCCC3)c2nc1=O`, 101% (inactive).

For the compound `C=CCn1c(SCCOc2ccc(OC)cc2)nnc1C(C)NC(=O)c1ccc(OC)cc1` (stereo not given), the “viability” value was 81.2% (inactive). With `COc1ccc(OCCSc2nnc(-c3ccc(OC)cc3)n2N)cc1` the figure was 105% (inactive); with `COC(=O)c1ccc(COC(=O)c2ccccn2)cc1`, 103% (inactive); with `CC(O)c1ccc(OCCN(C)c2ccccn2)cc1` (stereo not given), 80.3% (inactive).

Consider `Cc1ccc(-n2ncc3c(N4CCN(c5ccccc5)CC4)ncnc32)c(C)c1`, for which the “viability” value is 83.1% (inactive). For `COc1cc(NC(=O)CSc2nnnn2Cc2ccc3c(c2)OCO3)cc(OC)c1` the value was 82.7% (inactive); for `c1ccc(-c2cnn3nnnc3n2)cc1`, 92.2% (inactive); for `CCc1c(C)c2cc(Cl)c(O)c(CN(C)C)c2oc1=O`, 101% (inactive). As for `O=C(CCN1C(=O)c2ccccc2S1(=O)=O)Nc1ccc2c(c1)OCCO2`, the “viability” value was 84.7% (inactive). With `CC(=O)c1c(N2CCN(C(=O)C3CCCO3)CC2)nc(=S)n(-c2ccccc2)c1C` (stereo not given) the figure was 98.6% (inactive). With `O=C(Nc1ccc(F)cc1)c1ccccc1F` the figure was 81.9% (inactive); with `COc1ccc(CCNC(=O)c2ccc(CN3CCOCC3)cc2)cc1`, 102% (inactive).

As for `O=C(CCN1C(=O)COc2ccccc21)NCCN1CCOCC1`, the “viability” value was 107% (inactive). For `CC1(C)CC(=O)C(/C=N/c2ncccc2C(=O)O)=C(O)C1` the value was 91% (inactive); for `O=C(NC(CO)C(O)c1ccc([N+](=O)[O-])cc1)C(Cl)Cl` (stereo not given), 83.4% (inactive). For `Cc1cc(-c2csc(N)n2)c(C)n1C` the value was 103% (inactive); for `Cc1ccc(-n2c(C)cc(-c3csc(N)n3)c2C)cc1`, 96.6% (inactive). For `Cc1ccccc1NC(=O)c1ccc(-n2cncn2)nc1` the value was 92.5% (inactive); for `O=C1C(c2ccc(F)cc2)N(Cc2ccc3c(c2)OCO3)C(=O)CN1C1CCCCCC1` (stereo not given), 93% (inactive).

Consider `Nc1ccc(Nc2ccccc2)c(Cl)c1`, for which the “viability” value is 92.2% (inactive). With `C/C(=N\n1nnnc1Nc1ccccc1)c1ccc(N)cc1`, the “viability” value was 93.7% (inactive). For `CCn1cc(C(=O)O)c(=O)c2cc(F)c(N3CCN(C(=S)NC(=O)c4ccccc4Cl)CC3)cc21` the value was 98.7% (inactive); for `CSCCC(NC(=O)c1cccc(C)c1)C(=O)OCC(=O)NC(=O)c1cccn1C` (stereo not given), 94.9% (inactive); for `COc1ccc(Cl)cc1-c1nc(SCC(N)=O)n[nH]1`, 91.2% (inactive). With `COC(=O)c1sccc1NC(=O)c1cccnc1` the figure was 94.4% (inactive); with `CC(=O)Nc1ccc(OC(=O)c2cccnc2)cc1`, 81.9% (inactive).

As to `Cc1cc(-c2csc(NC(=O)c3ccc(S(=O)(=O)N(C)C)cc3)n2)c(C)n1-c1ccccc1`, the “viability” value is 106% (inactive). For `CC(=O)Nc1ccc(C(=O)Nc2nc(-c3cc(C)n(Cc4ccccc4)c3C)cs2)cc1` the value was 98% (inactive). With `O=C(/C=C/c1ccco1)N/C(=C\c1ccccc1)C(=O)NCCc1nc2ccccc2[nH]1` the figure was 81.4% (inactive); with `Cc1ccc2c(CN3CCC(C)CC3)cc(=O)oc2c1`, 94.1% (inactive). As to `N#Cc1nc(-c2ccco2)oc1NCCCN1CCOCC1`, the “viability” value is 108% (inactive). With `N#CC1=C(N)SC(N)=C(C#N)C1c1ccc([N+](=O)[O-])cc1` the figure was 101% (inactive). With `CC1CCCCN1CCNS(=O)(=O)c1ccc2c(c1)oc(=O)n2C` (stereo not given) the figure was 100% (inactive).

For `Cn1nnnc1SCC(=O)NC1CCCCC1`, the “viability” value is 88% (inactive). `CC1(C)CC(=O)C2=C(C1)N(Cc1ccccc1)C(=O)C2(O)C(F)(F)F` (stereo not given): the “viability” value is 93.4% (inactive).

As for `C/C(=N/Nc1nc(-c2ccc(Cl)cc2)cs1)c1cccs1`, the “viability” value was 86.8% [at 12.5 µM] (inactive). With `CCc1c(C)c2cc(Cl)c(O)c(CN3CCCCC3)c2oc1=O` the figure was 100% (inactive); with `O=C(CCc1ccccc1)Nc1nc2ccc(S(=O)(=O)N3CCOCC3)cc2s1`, 85.6% [at 25 µM] (inactive).

For `O=C(NCc1cn2ccsc2n1)Nc1ccc(Cl)cc1`, the “viability” value is 81.7% (inactive). With `COc1ccccc1CNc1nc2nc(C)c(C)c(=O)n2[nH]1` the figure was 95.3% (inactive); with `O=C(c1cnsn1)N1CCN(c2ccccc2)CC1`, 81.3% (inactive). For `O=C1CC(c2ccccc2)n2nc(NC(=O)c3ccccc3)nc2N1` (stereo not given) the value was 89.1% (inactive). For `Cc1nc(N2CCN(c3ccccc3)CC2)nc2c1C(=O)CC(C)C2` (stereo not given) the value was 91.5% (inactive). As to `CCC(CC)NC(=O)COC(=O)c1ccc(OCC(=O)Nc2ccccc2OC)c(OC)c1`, the “viability” value is 89.9% (inactive). For `Cc1ccc(CNC(=O)Nc2cccs2)cc1` the value was 92.3% (inactive); for `CCn1c(=O)c(=O)[nH]c2cc(C(=O)NCC3CCCCC3)ccc21`, 94% (inactive).

Turning to `O=C1c2ccccc2C(=O)N1c1cccc(-c2csc(Nc3ccc4c(c3)OCO4)n2)c1`, the “viability” value was 98.5% (inactive). Regarding `Oc1ccc(Nc2nc(-c3cccs3)cs2)cc1`, the “viability” value is 93.4% (inactive). With `Cc1nn2c(=O)cc(CSc3nc4ccccc4[nH]3)nc2s1` the figure was 97.9% (inactive); with `c1ccc2[nH]c(CSc3nccs3)nc2c1`, 84.4% (inactive); with `Cn1c(COc2ccccc2)nnc1SCc1nc2ccccc2[nH]1`, 95.2% (inactive). With `O=C1NC(=O)C(=C2CCCCCC2)S1` the figure was 90.7% (inactive).

With `Cc1ncoc1C(=O)Nc1cccc(Cl)c1`, the “viability” value is 99.8% (inactive). With `CS(=O)(=O)c1ccc([C@@H](O)[C@@H](CF)NC(=O)C(Cl)Cl)cc1` the figure was 93% (inactive); with `CC(=O)C1=C(C)Nc2ncnn2C1c1ccccc1OCc1ccccc1` (stereo not given), 84.5% (inactive); with `COC(=O)CN1C(c2ccc(OC)cc2)=Nc2ccc(Cl)cc2C1c1ccccc1` (stereo not given), 80.7% (inactive). Consider `O=C(c1ccccc1)c1nc2ccccc2n(CCCn2c(=O)c(C(=O)c3ccccc3)nc3ccccc32)c1=O`, for which the “viability” value is 95% (inactive). For `CC[C@H]1OC(=O)[C@H](C)[C@@H](O[C@H]2C[C@@](C)(OC)[C@@H](O)[C@H](C)O2)[C@H](C)[C@@H](O[C@@H]2O[C@H](C)C[C@H](N(C)C)[C@H]2O)[C@](C)(O)C[C@@H](C)[C@@H]2N[C@@H](COCCOC)O[C@H]([C@H]2C)[C@]1(C)O`, the “viability” value was 82.6% (inactive). Consider `CC[C@H]1OC(=O)[C@H](C)[C@@H](O[C@H]2C[C@@](C)(OC)[C@@H](O)[C@H](C)O2)[C@H](C)[C@@H](O[C@@H]2O[C@H](C)C[C@H](N(C)C)[C@H]2O)[C@](C)(O)C[C@@H](C)CN(C)[C@H](C)[C@@H](O)[C@]1(C)O`, for which the “viability” value was 89.2% (inactive). With `COc1ccccc1CC(=O)N1CCN(c2ccccn2)CC1` the figure was 90.4% (inactive).

For the compound `COCC(=O)N(Cc1ccco1)c1nnc(C2CCOC2)s1` (stereo not given), the “viability” value was 99% (inactive). For `COc1ccc(OC)c(NC(=O)c2cc3c(Cl)nc4ccccc4c3s2)c1` the value was 95.3% (inactive); for `COc1ccc(C(=O)NCCC2=CCCCC2)cc1OC`, 93.9% (inactive); for `Cc1ccc2[nH]c3c(=O)n(CCc4cnc[nH]4)cnc3c2c1`, 86.3% (inactive). For `C=CCNc1nnc(Cl)c2ccccc12` the value was 85.3% (inactive); for `O=P(Cc1cc[n+]([O-])cc1)(c1ccccc1)c1ccccc1`, 82.4% (inactive). For `NC(=S)c1cc2ccc(O)cc2oc1=O` the value was 87.2% (inactive); for `Cn1ncc(Br)c1C(=O)NCc1cccs1`, 92.8% (inactive). For the compound `O=C(NCc1cccs1)Nc1cccs1`, the “viability” value is 90.7% (inactive). For `CC(C)=CCN1CCN(Cc2ccoc2)CC1CCO` (stereo not given) the value was 94.6% (inactive). Turning to `COc1ccc(NC(=O)CSc2nc(C)cs2)cc1OC`, the “viability” value was 93.2% (inactive). As for `CSC(=NS(=O)(=O)c1ccccc1)SC`, the “viability” value is 80.6% [at 25 µM] (inactive).

Regarding `CCn1nc(C(=O)NCc2ccco2)c(Cl)c1Cl`, the “viability” value is 81.5% (inactive).

For `O=C(NCc1ccco1)C1CC(=O)N(CCc2ccccc2)C1` (stereo not given), the “viability” value is 99.7% (inactive).

As for `O=C(CNc1ccccc1)Nc1ccc(F)cc1`, the “viability” value was 87.7% (inactive). For `CCN(CC(=O)Nc1ccc(N2CCOCC2)cc1)Cc1nc2ccccc2c(=O)[nH]1` the value was 87.8% (inactive); for `Cc1c(C(c2cccc([N+](=O)[O-])c2O)c2c(C)n(C)n(-c3ccccc3)c2=O)c(=O)n(-c2ccccc2)n1C`, 106% (inactive); for `Cc1ccc(CNC(=O)c2cccc(S(C)(=O)=O)c2)cc1`, 91.7% (inactive).

With `CN(C)C(=O)c1cn(N(C)c2ncc(C(F)(F)F)cc2Cl)c(=O)c2ccccc12`, the “viability” value is 100% (inactive). With `COc1cc(C2Nc3cccc4cccc(c34)N2)cc(OC)c1O` the figure was 94.5% (inactive); with `CCOc1cc(C2Nc3cccc4cccc(c34)N2)ccc1O`, 106% (inactive).

As for `NC(=O)c1ccccc1NC(=O)/C=C/C(=O)O`, the “viability” value was 94% (inactive).
